Only some compounds are listed: those with a hit (about 3.1% of all), similar ones and a draw of the others.
HEK293 cAMP ctrl: raises cAMP in parental HEK293 cells, TSHR agonist counter-screen; parental HEK293 CNG cAMP sensor, membrane potential fluorescence; Potency, µM (highest dose often 57.1 µM), actives largely listed as activators; actives 2.5% (n = 73,000); AID 938; further: nearly all actives have a fitted effect of over 55% in size
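Counterscreen for endogenous-receptor signalling: CNG-channel HEK 293 cells report cAMP rise by membrane depolarization. After 60 min dye equilibration with 100 uM RO 20-1724, compounds incubated 30 min before bottom-read fluorescence at 590 nm.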
p53ts 39C tox: kills p53ts cells at the nonpermissive temperature. Potency, µM (doses to about 46.1 µM), usual class: cytotoxic. AID 902. actives 1.5% (n = 130,000). H1299-p53A138V viability at 39C, ATP luminescence, 24 h; further: nearly all actives have a fitted effect of over 55% in size
TSHR ag: TSH receptor (human) agonism. P16473. HEK293-CNG-TSHR cells (CNG channel as cAMP sensor), membrane potential dye, cAMP. Potency, µM (titrated, usually from 57.1 µM), actives largely listed as activators. actives 0.48% (n = 73,000); active means well fitted activation curve with a large enough effect in the main read-out, with a control signal flat, not every such curve was filed as active; inconclusive means small, poorly fitted or top-dose-only effect, or a change in a side signal; inactive means no such curve, though single readings can be large or run the other way; reference of the percent scale not stated here;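 further: the control signal comes from parental cells without the receptor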
Target sequence (P16473 whole entry, looked up): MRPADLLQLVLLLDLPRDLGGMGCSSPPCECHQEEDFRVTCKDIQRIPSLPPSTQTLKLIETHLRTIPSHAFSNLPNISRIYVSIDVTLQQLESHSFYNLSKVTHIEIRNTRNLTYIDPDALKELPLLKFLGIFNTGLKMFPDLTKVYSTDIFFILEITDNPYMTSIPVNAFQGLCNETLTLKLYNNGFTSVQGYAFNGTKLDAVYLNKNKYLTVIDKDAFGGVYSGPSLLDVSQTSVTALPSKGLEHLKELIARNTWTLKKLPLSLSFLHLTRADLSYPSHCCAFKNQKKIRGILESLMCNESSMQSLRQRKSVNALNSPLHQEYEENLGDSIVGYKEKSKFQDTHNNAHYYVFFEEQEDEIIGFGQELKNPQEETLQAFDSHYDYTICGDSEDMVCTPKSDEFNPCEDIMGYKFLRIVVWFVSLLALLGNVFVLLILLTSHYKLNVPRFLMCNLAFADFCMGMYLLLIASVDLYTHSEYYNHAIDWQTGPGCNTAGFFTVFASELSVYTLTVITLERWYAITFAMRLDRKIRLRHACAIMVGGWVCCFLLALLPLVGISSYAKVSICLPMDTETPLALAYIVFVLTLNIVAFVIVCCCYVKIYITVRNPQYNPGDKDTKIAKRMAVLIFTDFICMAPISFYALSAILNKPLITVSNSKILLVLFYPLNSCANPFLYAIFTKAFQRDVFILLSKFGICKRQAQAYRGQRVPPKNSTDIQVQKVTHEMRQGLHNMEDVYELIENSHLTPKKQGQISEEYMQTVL
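cAMP rise detected as CNG-channel membrane depolarization by fluorescent dye (emission 590 nm), 30 min after compound, following 60 min dye loading containing 100 uM RO 20-1724 at room temperature. Cells: TSHR/CNG HEK 293, with parental CNG HEK 293 as control.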
p53ts 32C tox: kills p53ts cells at the permissive temperature. H1299-p53A138V at 32C, ATP luminescence viability, 24 h. Potency, µM (series often up to 46.1 µM), hits mostly cytotoxic. actives 0.93% (n = 130,000). AID 924; further: nearly all actives have a fitted effect of over 55% in size
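H1299-p53 A138V cells (temperature-sensitive p53) exposed 24 h to up to 46 uM compound at 32C, where p53 is wild-type in conformation. Viability read as ATP luminescence and normalised to DMSO and 100 uM tamoxifen. AC50 fitted with the Hill equation.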
Imprint erasure: induces erasure of genomic imprints in mouse ES cells. mouse ES Peg3-LacZ reporter, beta-gal luminescence, 40 h. Potency, µM (highest dose often 60.7 µM), most hits filed as activators. actives 0.02% (n = 110,000). AID 1948
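Readout: BetaGlo luminescence (5 min, room temp) for LacZ from the normally silent maternal Peg3 allele in female Peg3LacZ-Neo ES cells. Cells 300/well, 40 h, 37C, 5% CO2. Data normalized per plate to negative controls.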
IkB signaling: inhibitors of IkB signaling in ABC-DLBCL cells; Potency, µM (top dose mostly 57.1 µM); actives 0.04% (n = 110,000); ABC-DLBCL IkBa-CBG/CBR dual luciferase ratio, 4 h; response scale: scaled: untreated 0%, proteasome inhibitor 100%; active means well fitted curve in the direction sought with a large enough effect in the signal ratio, not every such curve was filed as active; inconclusive means small, poorly fitted or top-dose-only effect, or a change in a side signal; the % refers to the signal ratio;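 further: the direction sought is a rising ratio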
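Curves were fitted separately to fusion (green), unfused (red) and ratio luminescence, then classed by r2, magnitude and activity. Cells: OCI-Ly3, 4 h compound plus doxycycline at 37C; 10 uM MG-132 defined full response.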
Hits are given with their value; . = inactive; ? = inconclusive; / = no result shown; [ ] = another dose, or the depositor's remark. Unless noted, the call rests on the fitted dose curve; in most records, active means well fitted curve in the direction sought with a large enough effect; inconclusive means small, poorly fitted or top-dose-only effect, or another doubt; inactive means no such curve, though single readings can be large; an effect the other way counts as inactive or inconclusive.

SMILES | HEK293 cAMP ctrl | p53ts 39C tox | TSHR ag | p53ts 32C tox | Imprint erasure | IkB signaling
CCc1ccc(CNc2ncc(-c3cccc(OC)c3)n2C)cc1 | / | ? | / | . | .[10.9 µM] | .
CC(C)(C)C(=O)Nc1ccc(-c2nc3ccc(NC(=O)C(C)(C)C)cc3[nH]2)cc1 | / | ? | / | 7.9µM | .[10.9 µM] | .
CC(=O)OC(C)(C)N=Nc1ccc(Br)cc1 | .[11.4 µM] | / | / | / | / | .[11.4 µM]
COc1ccc(-n2nc3c(N4CCC(C(=O)NCc5cccc(F)c5)CC4)nnc(C)c3c2C)cc1 | / | 5µM | / | ? | .[10.9 µM] | .
CC(C)=C[C@H]1[C@@H](COC(=O)c2ccccc2Cl)C1(C)C | ? | .[9.22 µM] | ? | .[9.22 µM] | .[10.9 µM] | .[11.4 µM]
COc1cc(OC)c(NC(=O)CCCn2nc(C)c3c(C)n(-c4ccccc4)nc3c2=O)cc1Cl | / | . | / | . | .[10.9 µM] | ?
Cc1csc(C(C#N)C(=O)c2cc3ccccc3o2)n1 (stereo not drawn) | . | 5µM | . | 5µM | . | ?
CCOc1ccc(C(=O)Nc2ccc3c(c2)OCCO3)cc1Br | / | 10µM | / | ? | .[10.9 µM] | ?
CC(C)CC(=O)Nc1cccc(-c2cn3cccnc3n2)c1 | / | ? | / | ? | .[10.9 µM] | .
c1ccc(CC2CCN(c3nc(N4CCOCC4)nc(N4CCOCC4)n3)CC2)cc1 | . | . | 7.94µM | . | . | .
CCOC(=O)c1ccc(NC(=O)c2nc(S(=O)(=O)Cc3ccccc3)ncc2Cl)cc1 | / | 13µM | / | . | .[10.9 µM] | .
COc1ccc(C(=O)NCc2nnc(SCC(=O)Nc3ccccc3)n2-c2ccc(F)cc2)cc1 | / | . | / | . | .[10.9 µM] | ?
COc1ccc(CCNC(=O)CCCCn2c(=O)c3ccccc3n(Cc3cc(C)ccc3C)c2=O)cc1OC | / | . | / | . | .[10.9 µM] | .
CCCCn1c(=N)n(CC(O)COc2ccccc2)c2ccccc21 (stereo not drawn) | 1.26µM | . | ? | . | . | .
O=C(c1ccncc1)N1CCC2(CC1)CN(c1ncccn1)C2 | . | . | . | . | / | .[11.4 µM]
COc1ccccc1-c1cc(C(F)(F)F)nc(N2CCN(c3ccccc3)CC2)n1 | . | . | .[11.4 µM] | . | . | .
O=C(CSc1nc2cccnc2n1Cc1ccccc1)NCc1ccco1 | 6.3µM | . | ? | . | . | .
CCN(CC)CCNC(=O)c1cc2c(-c3ccc(Cl)cc3)nn(C)c2s1 | . | . | . | . | . | ?
CCCN(CCC)CCNC(=O)c1cc2c(-c3ccc(Cl)cc3)nn(C)c2s1 | / | 13µM | / | . | .[10.9 µM] | ?
O=C(c1ccncc1)N1CCC2(CC1)CN(c1ccccn1)C2 | 7.94µM | . | ? | . | / | .[11.4 µM]
COC(=O)c1ccc(OC)c(CSc2nnc(COc3ccc(Cl)cc3)o2)c1 | ? | . | ? | . | . | ?
CCCCCOC(=O)c1[nH]c2c(c1C)C(=O)C(C(=O)OC)C(C)C2 (stereo not drawn) | ? | . | ? | . | . | ?
CC(C)(C)NC(=O)C(c1ccncc1)N(Cc1cccs1)C(=O)Cn1nnc(-c2ccc(F)cc2)n1 (stereo not drawn) | / | . | / | . | / | /
COc1ccccc1C(=O)N1CCN(c2nc3cc(C)c(C)cc3cc2C#N)CC1 | 12.6µM | . | ? | . | . | ?
COc1cccc(-c2cncnc2NCc2ccc(OC)cc2OC)c1 | 16µM | . | ? | . | . | .[11.4 µM]
SMILES | HEK293 cAMP ctrl | p53ts 39C tox | TSHR ag | p53ts 32C tox | Imprint erasure | IkB signaling
O=S(=O)(c1ccc(S(=O)(=O)N(Cc2ccco2)Cc2ccccc2Cl)cc1)N1CCCC1 | . | . | / | . | . | .
CN1CCN(Cc2cc(COCc3ccccc3)c3cccnc3c2O)CC1 | . | 5.01µM | . | . | . | .
COc1ccc(OC)c(C(C(=O)NCc2ccco2)N(C(=O)Cn2nnc3ccccc32)C2CC2)c1 (stereo not drawn) | . | . | . | . | . | .
O=C(/C=C\c1ccc(O)c(O)c1)OCCc1ccccc1 | ? | ? | ? | ? | / | .
CC(C)COc1ccc(C(=O)Nc2nnc(S(=O)(=O)N(C)Cc3ccco3)s2)cc1 | / | 10µM | / | ? | .[10.9 µM] | ?
COc1ccccc1CNc1ncncc1-c1ccccc1OC | 10µM | . | ? | . | . | .[11.4 µM]
C=CCNC(=O)c1ccc(OC)cc1OC | . | . | . | . | . | .
Cn1c(C(=O)N2CCCC(C(=O)NCc3cccs3)C2)cc2sccc21 (stereo not drawn) | . | . | 25.1µM | . | . | .
CCSc1nnc(-c2cccc(S(=O)(=O)N(C)C)c2)n1-c1cc(OC)ccc1OC | 5µM | . | ? | . | . | .
COc1ccc(-c2nc3ccccc3s2)cc1NC(=O)COc1cccc(C)c1 | / | 10µM | / | . | .[10.9 µM] | .
C=CS(=O)(=O)c1ccc(Oc2ccc(S(=O)(=O)C=C)cc2)cc1 | ? | 10µM | ? | . | . | ?
COc1cccc(OCc2nc3ccccc3n2C)c1 | / | 20µM | / | ? | .[10.9 µM] | .
Cc1cc(N2CCN(c3ccccn3)CC2)n2c(nc3ccccc32)c1C#N | 2µM | . | ? | . | . | .
Cc1ccc(C2Nc3ccc4ccccc4c3C3=C2C(=O)CC(C)(C)C3)o1 (stereo not drawn) | / | . | / | . | / | /
CCCn1c(NC(=O)c2ccccc2)nc2ccccc21 | ? | . | ? | . | . | ?
Cc1cccc(OCC(=O)Nc2ccc3c(c2)OCCO3)c1 | . | ? | . | 10µM | . | .
Cc1ccc(-c2cn3c4c(=O)n(C)c(=O)n(C)c4nc3n2-c2cccc(Cl)c2)cc1 | / | . | / | . | .[10.9 µM] | .
CC(=O)c1cccc(NC(=O)c2nc3ccccc3n(C)c2=O)c1 | / | 1.6µM | / | 2.2µM | .[10.9 µM] | ?
CC(C)[C@@H]1O[C@H](/C=C\c2ccccc2)OCC1(C)C | .[11.4 µM] | .[9.22 µM] | .[11.4 µM] | .[9.22 µM] | / | .[11.4 µM]
CCN(C(=O)c1ccc(C(=O)N(CC)c2ccccc2C)cc1)c1ccccc1C | / | . | / | . | .[10.9 µM] | ?
C[C@]1(C(=O)NCc2cc(F)cc(C(F)(F)F)c2)C=C[C@@H](Cc2ccccc2)N1C(=O)c1ccccc1 | 15.8µM | . | ? | . | . | /
CC(C)c1ccc2oc(-c3cc(N)ccc3O)nc2c1 | .[11.4 µM] | 16µM | .[11.4 µM] | 13µM | . | ?
CCc1cnc2c(c1SC(C(C)=O)C(=O)N(C)C)c(=O)n(C)c(=O)n2C (stereo not drawn) | / | . | / | . | .[10.9 µM] | .
c1ccc(Nc2nc(-c3ccc4c(c3)OCO4)nc3ccccc23)cc1 | . | ? | / | ? | . | .[11.4 µM]
CCOC(=O)c1sc(NC(=O)c2ccco2)nc1C | . | . | . | . | . | .
CCOC(=O)C1C(=O)CC(C)(O)C(C(=O)OCC)C1/C=C/c1ccccc1 (stereo not drawn) | 5µM | . | ? | . | . | .
